# The sample as a whole holds a higher share of the strongest signals than the screen did.
# Key:
# Test in all cases: glycan array binding signal (z-score within array); higher = stronger binding
# Conditions in all cases: glycan notation: IUPAC condensed, linker removed
# [1] = target: GlcNAc(b1-3)Gal(b1-4)GlcNAc(b1-3)Gal(b1-4)GlcNAc(b1-3)Gal(b1-4)GlcNAc(b1-3)Gal(b1-4)GlcNAc(b1-2)Man(a1-3)[GlcNAc(b1-3)Gal(b1-4)GlcNAc(b1-3)Gal(b1-4)GlcNAc(b1-3)Gal(b1-4)GlcNAc(b1-3)Gal(b1-4)GlcNAc(b1-2)Man(a1-6)]Man(b1-4)GlcNAc(b1-4)GlcNAc
# Outline: (§1)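 Negative Z-scores can be read as non-binding. The Z-score is calculated within each array and then averaged across arrays of one protein sequence at different concentrations or buffers and across linkers. Arrays, 3228 in all, were curated from the Consortium for Functional Glycomics database and kept only where the protein sequence was available.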
# [2] = target: GlcNAc(b1-3)Gal(b1-4)GlcNAc(b1-3)Gal(b1-4)GlcNAc(b1-3)Gal(b1-4)GlcNAc(b1-3)Gal(b1-4)GlcNAc(b1-2)Man(a1-3)[GlcNAc(b1-3)Gal(b1-4)GlcNAc(b1-3)Gal(b1-4)GlcNAc(b1-3)Gal(b1-4)GlcNAc(b1-3)Gal(b1-4)GlcNAc(b1-2)Man(a1-6)]Man(b1-4)GlcNAc(b1-4)[Fuc(a1-6)]GlcNAc
# Outline: as §1
# [3] = target: GlcNAc(b1-3)GalNAc
# Outline: as §1
# [4] = target: GlcNAc(b1-3)[GlcNAc(b1-4)][GlcNAc(b1-6)]GlcNAc
# Outline: as §1
# [5] = target: GlcNAc3Prop(b1-4)GlcNAc
# Outline: as §1
# [6] = target: Neu5Ac(a2-3)Gal(b1-3)GalNAc(b1-3)Gal(a1-4)Gal(b1-4)Glc
# Outline: as §1
# [7] = target: Neu5Ac(a2-3)Gal(b1-3)GalNAc(b1-4)[Neu5Ac(a2-8)Neu5Ac(a2-3)]Gal(b1-4)Glc
# Outline: as §1
# [8] = target: Neu5Ac(a2-3)Gal(b1-3)[Fuc(a1-4)]GlcNAc
# Outline: as §1
# [9] = target: Neu5Ac(a2-3)Gal(b1-4)Glc
# Outline: as §1
# [10] = target: Neu5Ac(a2-3)Gal(b1-4)GlcNAc
# Outline: as §1
# [11] = target: Neu5Ac(a2-3)Gal(b1-4)GlcNAc(b1-2)Man(a1-3)[GlcNAc(b1-4)][Neu5Ac(a2-3)Gal(b1-4)GlcNAc(b1-2)Man(a1-6)]Man(b1-4)GlcNAc(b1-4)GlcNAc
# Outline: as §1
# [12] = target: Neu5Ac(a2-3)Gal(b1-4)GlcNAc(b1-2)[Neu5Ac(a2-3)Gal(b1-4)GlcNAc(b1-6)]Man(a1-6)[Neu5Ac(a2-3)Gal(b1-4)GlcNAc(b1-2)Man(a1-3)][GlcNAc(b1-4)]Man(b1-4)GlcNAc(b1-4)GlcNAc
# Outline: as §1
# [13] = target: Neu5Ac(a2-6)Gal(b1-4)Glc
# Outline: as §1
# [14] = target: Neu5Ac(a2-6)Gal(b1-4)GlcNAc(b1-2)Man(a1-3)[Neu5Ac(a2-3)Gal(b1-4)GlcNAc(b1-2)Man(a1-6)]Man(b1-4)GlcNAc(b1-4)GlcNAc
# Outline: as §1
# [15] = target: Neu5Ac(a2-6)Gal(b1-4)GlcNAc(b1-3)Gal(b1-4)GlcNAc(b1-3)Gal(b1-4)GlcNAc(b1-2)Man(a1-3)[Neu5Ac(a2-6)Gal(b1-4)GlcNAc(b1-3)Gal(b1-4)GlcNAc(b1-3)Gal(b1-4)GlcNAc(b1-2)Man(a1-6)]GalNAc
# Outline: as §1
# [16] = target: Neu5Ac(a2-6)GalNAc(b1-4)GlcNAc
# Outline: as §1
# [17] = target: Neu5Gc(a2-8)Neu5Gc(a2-3)Gal(b1-4)GlcNAc(b1-3)Gal(b1-4)GlcNAc
# Outline: as §1
binder,measurement,setting,value
rAAL-2 (Agrocybe aegerita) (protein) MTSNVITQDLPIPVASRGFADIVGFGLDGVVIGRNAVNLQPFLAVKNFAQNAGGWLTTKHVRLIADTTGTGKGDIVGFGNAGVYVSVNNGKNTFADPPKMVIANFGYDAGGWRVEKHLRYLADIRKIGRADIIGFGEKGVLVSRNNGGLNFGPATLVLKDFGYDAGGWRLDRHLRFLADVTGNGHLDIVGFGDKHVFISRNNGDGTFAPAKSVIDNFCIDAGGWKIGDHPRFVADLTGDGTADIIGCGKAGCWVALNNGGGVFGQVKLVINDFGTDKGWQAAKHPRFIADLTGNGRGDVVGFGNAGVYVALNNGDGTFQSAKLVLKDFGVQQGWTVSKHRRFVVDLTGDGCADIIGFGEKETLVSYNDGKGNFGPVKALTNDFSFSGGKWAPETTVCWMANLDSSRH,glycan array binding signal (z-score),[1],4.12
same,glycan array binding signal (z-score),[2],3.97
same,glycan array binding signal (z-score),[3],0.798
same,glycan array binding signal (z-score),[4],-0.339
same,glycan array binding signal (z-score),[5],0.177
same,glycan array binding signal (z-score),[6],-0.228
same,glycan array binding signal (z-score),[7],-0.103
same,glycan array binding signal (z-score),[8],-0.392
same,glycan array binding signal (z-score),[9],-0.151
same,glycan array binding signal (z-score),[10],-0.177
same,glycan array binding signal (z-score),[11],-0.314
same,glycan array binding signal (z-score),[12],-0.33
same,glycan array binding signal (z-score),[13],-0.303
same,glycan array binding signal (z-score),[14],-0.237
same,glycan array binding signal (z-score),[15],0.107
same,glycan array binding signal (z-score),[16],-0.288
same,glycan array binding signal (z-score),[17],-0.178

# Reference: the supplement of paper PMC8728848
